GPR151 ag – activates the human receptor GPR151; Q8TDV0; PathHunter beta-arrestin GPR151 cells, luminescence; activation, % at 11.2 µM; 650,000 tested, 1% active; AID 1508602; in the data active means activation above about 4.9%;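 further: 0% = median of compound wells and 100% = cells with positive control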
TEAD-YAP block – TEAD-YAP interaction inhibition; inhibition, % at 9.12 µM; 640,000 tested, 1.4% active; HEK-TIYL cells, TEAD-Gal4/YAP UAS-luciferase luminescence; AID 1259422; in the data active means inhibition above about 32%;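 further: 0% = median of test compound wells and 100% = reference inhibitor wells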
MITF inh – human MITF inhibition, primary screen; O75030; 650,000 tested, 0.91% active; AlphaScreen MITF homodimerization, bead proximity signal; inhibition, % at 2.6 µM; AID 1259374; in the data active means inhibition above about 50%;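 further: 0% = vehicle wells with protein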
FBW7 act – activators of human E3 ligase FBW7 | AlphaScreen FBW7–phospho-cyclin E peptide binding, activator screen | normalized activity (activation), % at 26.1 µM | 650,000 tested, 0.13% active | AID 1259310; in the data active means normalized activity above about 1.9%;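 further: purified mutant Fbw7 with reduced substrate affinity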
GPR151 conf act – human GPR151 activation, confirmation screen. shares compounds with GPR151 ag. 6,700 tested, under 10 active. AID 1508609. GPR151 PathHunter beta-arrestin cells, luminescence, 90 min; % of EA-reagent control over plate median. activation, % at 11.2 µM;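 active means mean percent activation across replicates above the confirmation screen cutoff of 4.91%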
GPR119 ag – GPR119 activation, counter-screen for GPR151 activators | 6,700 tested, 0.3% active | activation, % at 11.2 µM | AID 1508611 | shares compounds with GPR151 ag | GPR119 PathHunter beta-arrestin cells, luminescence, 90 min; 0 = compound-well median, 100 = enzyme-acceptor control;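 active means mean percent activation in the counterscreen above 29.09%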;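 further: counterscreen on off-target GPR119 to flag nonselective hits from the GPR151 activator screen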
Target sequence (Q8TDV5 whole entry, looked up): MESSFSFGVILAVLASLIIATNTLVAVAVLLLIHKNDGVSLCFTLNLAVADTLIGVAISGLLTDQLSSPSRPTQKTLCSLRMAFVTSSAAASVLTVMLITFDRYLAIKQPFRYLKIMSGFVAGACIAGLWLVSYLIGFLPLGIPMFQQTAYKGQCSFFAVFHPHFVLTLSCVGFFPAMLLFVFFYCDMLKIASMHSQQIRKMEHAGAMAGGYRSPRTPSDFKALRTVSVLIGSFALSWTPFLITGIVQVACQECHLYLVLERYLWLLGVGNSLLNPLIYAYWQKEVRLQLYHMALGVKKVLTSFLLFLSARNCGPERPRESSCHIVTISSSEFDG
Starred values were filed as active, the others as inactive; . = no result given; ! = a repeat was not active. Rows were chosen to be rich in hits. Some 3.5% of all compounds tested hit in one or more screens of this group.

SMILES	GPR151 ag	TEAD-YAP block	MITF inh	FBW7 act	GPR151 conf act	GPR119 ag
COc1cc(C(=O)N2CCCCC2)cc(Cl)c1OC	6.8*	-6	-2	0	0	6
O=C(NCCN1CCOCC1)c1nn2c(c1Cl)NC(c1ccco1)CC2C(F)(F)F (configuration not stated)	5.7*	-1	2	0	0	1
CCN(c1ccccc1)S(=O)(=O)c1ccc(-n2cccn2)cc1	9.0*	2	-1	0	0	1
CN(Cc1ccc(C(=O)NCc2ccccc2Cl)c(=O)[nH]1)CC(O)c1ccccc1 (configuration not stated)	1	3	10	0	.	.
CC(C)N(CCNC(=O)c1cccc(NCCCN2CCCC2=O)c1)C(C)C	5.0*	-1	3	0	-1	5
COc1ccc(C2CC(=O)C3=C(C2)NC(C)=C(C(=O)OC2CCCC2)C3c2ccccc2C)cc1OC (configuration not stated)	5.3*	17	10	0	-1	9
Cc1cc(NC(=O)c2cc(-c3ccccc3O)no2)nn1CC(=O)N1CCOCC1	5.6*	-8	6	0	1	5
Cc1cccn2c(CNC3CCOC(C)(C)C3)c(C(=O)N3CCOCC3)nc12 (configuration not stated)	4.9*	-8	0	0	0	-4
COc1ccc(OC)c(CN2CCN(C(=O)c3c(OC)cccc3OC)CC2)c1	1	1	32	0	.	.
COc1cc(OC)cc(C(=O)N2CCN(C3CCCCC3)CC2)c1	5.0*	0	27	0	0	16
C=CCn1cc(/C=c2\sc3n(c2=O)C(c2ccc(Cl)cc2)C(C(=O)OCC)=C(C)N=3)c2ccccc21 (configuration not stated)	1	-1	16	0	.	.
CC(C)CC(NC(=O)c1ccccc1)C(=O)OCc1ccccc1 (configuration not stated)	5.6*	4	15	0	-1	-4
CCOc1ccc(Nc2nc(-c3ccccn3)cs2)cc1	-4	16	9	-2	.	.
CC(C)NC(=O)c1nn2c(c1Br)NC(c1cccs1)CC2C(F)(F)F (configuration not stated)	0	0	-2	0	.	.
CCOC(=O)c1c(NC(=O)CSc2nnc(-c3ccco3)o2)sc(C)c1C	5.1*	5	25	0	0	-6
CCCCC/C=C\C/C=C\C/C=C\CCCCCCC(=O)OCC	9.1*	.	4	.	0	4
O=C(Nc1cccc(N2CCC(NCc3cccnc3)CC2)c1)C1CC1	5.5*	-9	0	0	1	19
Cc1nc2ccc3nc(NC(=O)CN4C(=O)CCC4=O)sc3c2s1	-1	-12	-5	0	.	.
O=C(O)CCN1C(=O)/C(=C\c2ccco2)SC1=S	11*	-6	36	0	-1	8
COc1ccc(Cl)cc1C(=O)NC1C2CC3CC(C2)CC1C3 (configuration not stated)	5.0*	8	8	0	1	1
CN1CCCN(Cc2ccc(C(F)(F)F)cc2)CC1	1	0	49	0	.	.
Cc1c(-c2cnn(C)c2)ccc2cnc(Nc3ccc(-n4cnc(N5CCOCC5)n4)cc3)nc12	2	29	14	0	.	.
Cc1ccc2c(c1)/C(=C\c1ccc(Br)cc1)c1cc3ccccc3nc1-2	6.1*	5	-2	0	-1	-8
O=C(CSc1nnc(-c2cccnc2)o1)Nc1nc(-c2ccccc2)cs1	7.5*	3	10	0	-1	-2
CC(=O)CC1OC(=O)C(Br)=C1NCc1ccccc1 (configuration not stated)	-1	1	11	0	.	.
SMILES	GPR151 ag	TEAD-YAP block	MITF inh	FBW7 act	GPR151 conf act	GPR119 ag
COc1ccc(O)c(/C=N/NC(=O)CCC(=O)Nc2cccc(C)c2)c1	8.7*	23	30	0	0	6
CC(=O)N(c1ccc(C)c(C)c1)C1CCS(=O)(=O)C1 (configuration not stated)	-1	7	8	0	.	.
Cc1[nH]ncc1-c1ccc(NC(=O)C2COc3c(F)cccc3C2)c(OCCN(C)C)c1 (configuration not stated)	-2	0	0	0	.	.
COCC(=O)NCCNc1nc2ccc(OC)cc2cc1C#N	7.2*	-11	6	0	1	-1
N=C1SCCN1CC(=O)c1ccccc1	1	-26	-4	0	.	.
COc1ccc(CCN2CCC3(CC2)OCc2ccccc2O3)cc1OC	-1	0	13	0	.	.
CC(C)c1ccc(N(CC(=O)NCCSc2ccccc2)S(C)(=O)=O)cc1	21*	3	20	1	-1	0
COc1cc(CO)cc(Cl)c1OCc1ccccc1C#N	6.7*	1	3	0	0	-7
CCC(=O)N(c1cc(C)cc(C)c1)C1C=CS(=O)(=O)C1 (configuration not stated)	1	4	3	0	.	.
CN1CCN(/N=C(\NO)c2nonc2N)CC1	13*!	-25	-18	0	0	-1
COc1ccc(C(=O)CCNc2cccc(C)c2)cc1	-1	-41	10	0	.	.
O=C(Cc1ccccc1)Nc1cnn(-c2cccc(C(=O)Nc3cccc(CN4CCOCC4)c3)c2)c1	5.2*	4	-7	0	0	-2
Cc1ccc2c(C)nc(N3CCCC(NCC4CCCO4)CC3)nc2c1 (configuration not stated)	0	0	-3	0	.	.
c1ccc(-c2nccc(NCCCN3CCOCC3)n2)cc1	0	-4	-3	0	.	.
COc1cc(NC(=O)C2CCN(c3ccc(Nc4ccccc4)nn3)CC2)cc(OC)c1OC	-1	-15	10	1	.	.
CCn1c(SCC(=O)NCc2cccs2)nnc1-c1cccs1	6.9*	21	5	0	0	0
CC(=O)c1cccc(-c2cnc3c(NCC4CC4)nccn23)c1	0	-61	7	-1	.	.
NC(=S)Nc1nc2cc(Cl)cc(Cl)c2[nH]c1=O	-1	-6	6	0	.	.
O=C1CC(c2nnc(Cc3ccccc3Cl)o2)CN1c1ccccc1 (configuration not stated)	5.5*	6	-12	0	0	-10
CC1(Cc2ccccc2)C(=O)Nc2ccc(-c3cccnc3)cc21 (configuration not stated)	0	18	8	0	.	.
COc1cc(/C=C2/C(=O)Nc3ccccc32)cc(OC)c1O	1	-11	1	0	.	.
CC1(C)c2ccccc2N(CC(=O)NCc2ccc(Cl)cc2)C12C=Cc1cc([N+](=O)[O-])ccc1O2 (configuration not stated)	6.3*	-5	10	0	-1	-4
CCOc1ccc(/C=C/C(=O)Nc2cc([N+](=O)[O-])ccc2C)cc1OC	6.5*	8	-12	0	1	8
COC(=O)CCCC(=O)Nc1ccc(OC)cc1	1	-3	5	0	.	.
CCC1S/C(=N/S(=O)(=O)c2ccc(F)cc2)N(CC)C1=O (configuration not stated)	1	3	8	0	.	.
